Assay in all cases: universal protein binding microarray (PBM); transcription factors of Arabidopsis thaliana; high values mean tight binding
One assay concerns the target T1, GST-ANAC092(1-176) (Arabidopsis thaliana, UniProt Q9FKA0 1-176).
T1 sequence: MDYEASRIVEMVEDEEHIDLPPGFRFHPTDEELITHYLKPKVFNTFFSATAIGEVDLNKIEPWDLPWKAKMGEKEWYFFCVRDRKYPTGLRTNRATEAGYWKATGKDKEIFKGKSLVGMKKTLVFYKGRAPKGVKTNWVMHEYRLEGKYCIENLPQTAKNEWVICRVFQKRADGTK
To be noted: protein: recombinant; tags: GST; chain copies: 2; dsDNA, one strand shown. An outline of the steps:
(§1)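 Each value is a normalised enrichment score (E-score) describing binding. The GST-tagged proteins, NAC-domain, full-length or DNA-binding-domain, were induced in cells (zinc-finger proteins with zinc acetate added) and purified on glutathione–Sepharose 4B. They were applied at 200 to 500 nM final, in duplicate, to double-stranded custom all-10-mer Agilent 4 × 180K arrays, and gapped and ungapped 8-mers were scored.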

The target of a further assay is GST-NTL6(1-168) (Arabidopsis thaliana, UniProt Q9SCK6 1-168). The note with it: protein: recombinant; tags: GST; chain copies: 2; dsDNA, one strand shown. An outline of the steps: as §1
For assay [1], the target named is T2, GST-ANAC092(1-285) full length (Arabidopsis thaliana, UniProt Q9FKA0 1-285).
T2 sequence: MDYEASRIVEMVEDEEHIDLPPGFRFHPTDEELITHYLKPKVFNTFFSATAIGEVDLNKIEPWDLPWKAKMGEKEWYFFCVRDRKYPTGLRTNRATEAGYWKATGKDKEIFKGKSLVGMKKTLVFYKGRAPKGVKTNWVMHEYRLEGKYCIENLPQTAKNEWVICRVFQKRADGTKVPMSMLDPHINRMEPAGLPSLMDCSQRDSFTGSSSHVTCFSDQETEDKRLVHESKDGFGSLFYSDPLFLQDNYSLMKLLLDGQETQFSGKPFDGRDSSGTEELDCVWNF
The note with it: protein: recombinant; tags: GST; chain copies: 2; dsDNA, one strand shown. An outline of the steps: as §1

A further assay concerns the target T3, GST-NST2(1-184) (Arabidopsis thaliana, UniProt Q9M274 1-184).
T3 sequence: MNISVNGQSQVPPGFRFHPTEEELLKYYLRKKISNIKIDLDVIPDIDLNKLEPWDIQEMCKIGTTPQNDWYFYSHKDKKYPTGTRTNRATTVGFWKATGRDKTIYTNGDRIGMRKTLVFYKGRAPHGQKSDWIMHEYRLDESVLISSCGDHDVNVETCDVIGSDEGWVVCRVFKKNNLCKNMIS
To be noted: protein: recombinant; tags: GST; chain copies: 2; dsDNA, one strand shown. An outline of the steps:
as §1

Another assay concerns the target T4, GST-NTL8 NAC domain (Arabidopsis thaliana, UniProt Q9XIN7 14-156).
T4 sequence: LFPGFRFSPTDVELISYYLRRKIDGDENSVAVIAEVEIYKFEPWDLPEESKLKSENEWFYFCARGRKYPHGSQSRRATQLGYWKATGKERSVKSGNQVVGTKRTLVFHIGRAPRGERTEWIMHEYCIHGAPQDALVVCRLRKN
The note with it: protein: recombinant; tags: GST; chain copies: 2; dsDNA, one strand shown. An outline of the steps:
as §1

In the next assay the target is T5, GST-SND1(1-203) (Arabidopsis thaliana, UniProt Q9LPI7 1-203).
T5 sequence: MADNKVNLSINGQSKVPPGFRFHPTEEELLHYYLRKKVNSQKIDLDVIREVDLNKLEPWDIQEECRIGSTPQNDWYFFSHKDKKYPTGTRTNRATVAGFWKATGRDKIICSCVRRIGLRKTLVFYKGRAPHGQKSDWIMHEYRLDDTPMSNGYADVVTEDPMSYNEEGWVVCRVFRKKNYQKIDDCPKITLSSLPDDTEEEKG
To be noted: protein: recombinant; tags: GST; chain copies: 2; dsDNA, one strand shown. In a few lines:
as §1

A further assay addresses T6, GST-ANAC019 NAC domain (Arabidopsis thaliana, UniProt Q9C932 14-162).
T6 sequence: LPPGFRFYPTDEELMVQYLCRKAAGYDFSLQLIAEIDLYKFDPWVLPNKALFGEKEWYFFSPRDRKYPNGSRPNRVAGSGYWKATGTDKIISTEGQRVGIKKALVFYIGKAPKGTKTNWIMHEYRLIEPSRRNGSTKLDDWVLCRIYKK
To be noted: protein: recombinant; tags: GST; chain copies: 2; dsDNA, one strand shown. In a few lines: as §1

In a further assay the target is T7, GST-ANAC055(1-171) (Arabidopsis thaliana, UniProt Q9LDY8 1-171).
T7 sequence: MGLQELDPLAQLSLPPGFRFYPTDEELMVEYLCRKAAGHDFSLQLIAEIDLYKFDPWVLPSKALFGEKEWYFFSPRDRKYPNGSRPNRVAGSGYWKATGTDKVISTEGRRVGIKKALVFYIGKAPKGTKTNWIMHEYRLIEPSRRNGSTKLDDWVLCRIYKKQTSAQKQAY
To be noted: protein: recombinant; tags: GST; chain copies: 2; dsDNA, one strand shown. An outline of the steps: as §1

Another assay has as its target T8, GST-ATAF1 NAC domain (Arabidopsis thaliana, UniProt Q39013 7-158).
T8 sequence: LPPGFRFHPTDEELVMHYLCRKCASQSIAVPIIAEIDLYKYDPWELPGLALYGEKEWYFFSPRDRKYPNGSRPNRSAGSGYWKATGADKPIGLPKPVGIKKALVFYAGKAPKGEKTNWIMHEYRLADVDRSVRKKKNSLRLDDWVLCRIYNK
To be noted: protein: recombinant; tags: GST; chain copies: 2; dsDNA, one strand shown. In a few lines: as §1

Another assay has as its target T9, GST-VND3 NAC domain (Arabidopsis thaliana, UniProt Q9FH59 12-162).
T9 sequence: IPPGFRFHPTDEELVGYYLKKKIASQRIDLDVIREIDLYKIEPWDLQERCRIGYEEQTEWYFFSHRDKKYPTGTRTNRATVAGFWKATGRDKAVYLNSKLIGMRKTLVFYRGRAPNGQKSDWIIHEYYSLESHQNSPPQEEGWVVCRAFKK
To be noted: protein: recombinant; tags: GST; chain copies: 2; dsDNA, one strand shown. In a few lines:
as §1

The next assay concerns the target T10, GST-VND7 NAC domain (Arabidopsis thaliana, UniProt Q9C8W9 9-158).
T10 sequence: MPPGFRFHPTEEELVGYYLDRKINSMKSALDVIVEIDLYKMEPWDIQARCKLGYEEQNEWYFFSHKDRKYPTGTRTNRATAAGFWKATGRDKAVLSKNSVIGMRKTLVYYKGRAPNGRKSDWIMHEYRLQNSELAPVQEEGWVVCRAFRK
The note with it: protein: recombinant; tags: GST; chain copies: 2; dsDNA, one strand shown. An outline of the steps:
as §1

The next assay concerns the target GST-WRKY1(266-371) (Arabidopsis thaliana, UniProt Q9SI37 266-371). The note with it: protein: recombinant; tags: GST; dsDNA, one strand shown. An outline of the steps:
as §1

A further assay deals with T11, GST-NAP(1-166) (Arabidopsis thaliana, UniProt O49255 1-166).
T11 sequence: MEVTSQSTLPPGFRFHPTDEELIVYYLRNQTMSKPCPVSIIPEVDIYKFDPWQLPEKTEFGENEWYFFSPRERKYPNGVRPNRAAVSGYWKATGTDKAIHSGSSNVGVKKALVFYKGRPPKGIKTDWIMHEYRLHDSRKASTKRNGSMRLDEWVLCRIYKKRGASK
The note with it: protein: recombinant; tags: GST; chain copies: 2; dsDNA, one strand shown. In a few lines:
as §1

Chain of GST-WRKY1(266-371) (Q9SI37 266-371): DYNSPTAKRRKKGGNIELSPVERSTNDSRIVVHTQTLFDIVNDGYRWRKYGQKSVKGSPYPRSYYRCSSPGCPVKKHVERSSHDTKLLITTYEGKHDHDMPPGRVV
Chain of GST-NTL6(1-168) (Q9SCK6 1-168): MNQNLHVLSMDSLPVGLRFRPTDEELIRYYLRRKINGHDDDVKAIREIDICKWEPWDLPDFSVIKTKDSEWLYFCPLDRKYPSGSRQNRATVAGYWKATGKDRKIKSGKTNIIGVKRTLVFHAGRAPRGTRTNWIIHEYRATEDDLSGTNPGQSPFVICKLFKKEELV

On to CTAAGGAA, for which the binding signal with GST-ANAC092(1-176) was 0.125 E-score; with GST-NTL6(1-168), 0.47 E-score; in assay [1], 0.128 E-score; with GST-NST2(1-184), 0.144 E-score; with GST-NTL8 NAC domain, 0.246 E-score; with GST-SND1(1-203), 0.306 E-score.

As to AAGTCTTC, the binding signal amounted to 0.204 E-score with GST-NTL6(1-168); 0.052 E-score with GST-ANAC019 NAC domain; 0.0748 E-score in the assay with GST-ANAC055(1-171); 0.0685 E-score in the assay with GST-ATAF1 NAC domain; 0.0771 E-score with GST-NTL8 NAC domain; 0.123 E-score with GST-VND3 NAC domain. In addition, the binding signal with GST-VND7 NAC domain was found to be 0.0783 E-score; in the assay with GST-WRKY1(266-371), 0.429 E-score.

Consider CATGGTCA, for which the binding signal with GST-VND3 NAC domain amounted to 0.0588 E-score; with GST-WRKY1(266-371) it was 0.443 E-score.

AGGTCAAA: the binding signal in the assay with GST-NTL6(1-168) came to 0.0901 E-score; with GST-ANAC055(1-171), 0.0973 E-score; with GST-ATAF1 NAC domain, 0.0548 E-score; with GST-VND3 NAC domain it was 0.062 E-score; with GST-VND7 NAC domain it was 0.0735 E-score; with GST-WRKY1(266-371), 0.482 E-score.

With ACACGGTA, the binding signal with GST-ANAC092(1-176) worked out at 0.437 E-score; in the assay with GST-ANAC019 NAC domain it was 0.286 E-score; with GST-ANAC055(1-171), 0.265 E-score; in the assay with GST-ATAF1 NAC domain, 0.21 E-score; in [1], 0.443 E-score; with GST-NAP(1-166) it was 0.234 E-score. Besides, the binding signal with GST-NST2(1-184) worked out at 0.202 E-score; with GST-VND3 NAC domain, 0.227 E-score; with GST-VND7 NAC domain, 0.123 E-score.

In the case of GTGGTCAA, the binding signal with GST-ANAC092(1-176) is 0.0557 E-score; with GST-ANAC055(1-171) it was 0.113 E-score; with GST-ATAF1 NAC domain, 0.135 E-score; in the assay with GST-VND3 NAC domain, 0.0872 E-score; with GST-WRKY1(266-371), 0.489 E-score.

For the sequence AATGGTCA, the binding signal with GST-NTL6(1-168) was 0.0526 E-score; with GST-VND3 NAC domain, 0.0734 E-score; with GST-WRKY1(266-371), 0.434 E-score.

On to GTCAAATA, for which the binding signal with GST-NTL6(1-168) is 0.0593 E-score; with GST-ANAC055(1-171), 0.0664 E-score; in the assay with GST-ATAF1 NAC domain it was 0.141 E-score; in the assay with GST-NAP(1-166) it was 0.0873 E-score; with GST-VND3 NAC domain it was 0.0795 E-score; with GST-VND7 NAC domain it was 0.139 E-score. In the assay with GST-WRKY1(266-371), the binding signal turned out to be 0.461 E-score.

On to ATAGTCAA, for which the binding signal with GST-ANAC055(1-171) stood at 0.122 E-score; with GST-ATAF1 NAC domain it was 0.263 E-score; in assay [1], 0.12 E-score; in the assay with GST-NAP(1-166) it was 0.0851 E-score; with GST-NST2(1-184), 0.146 E-score; in the assay with GST-VND3 NAC domain it was 0.211 E-score. The binding signal worked out at 0.12 E-score with GST-VND7 NAC domain and 0.473 E-score in the assay with GST-WRKY1(266-371).

On to CTAGTCAA, for which the binding signal stood at 0.0699 E-score with GST-ANAC019 NAC domain; 0.171 E-score with GST-ANAC055(1-171); 0.148 E-score in the assay with GST-ATAF1 NAC domain; 0.0883 E-score in assay [1]; 0.0822 E-score with GST-NTL8 NAC domain; 0.166 E-score in the assay with GST-VND3 NAC domain. The binding signal in the assay with GST-VND7 NAC domain is 0.08 E-score; with GST-WRKY1(266-371) it was 0.474 E-score.

For ATTGACTA, the binding signal with GST-ANAC092(1-176) came out at 0.0863 E-score; with GST-ANAC055(1-171), 0.18 E-score; in the assay with GST-ATAF1 NAC domain it was 0.259 E-score; in assay [1] it was 0.153 E-score; in the assay with GST-NAP(1-166), 0.0723 E-score; in the assay with GST-NST2(1-184), 0.182 E-score. Besides, the results for the binding signal with GST-VND3 NAC domain and with GST-WRKY1(266-371) were 0.228 E-score and 0.466 E-score, respectively.

For CACGGCTC, the binding signal in the assay with GST-ANAC019 NAC domain came out at 0.42 E-score; in the assay with GST-ANAC055(1-171), 0.384 E-score; with GST-ATAF1 NAC domain, 0.336 E-score; in [1], 0.18 E-score; in the assay with GST-NAP(1-166) it was 0.3 E-score; with GST-VND3 NAC domain it was 0.337 E-score. The binding signal with GST-VND7 NAC domain worked out at 0.377 E-score.

As for TTCGTCAA, the binding signal was determined as 0.0728 E-score with GST-NTL6(1-168); 0.0829 E-score with GST-ANAC055(1-171); 0.106 E-score in the assay with GST-ATAF1 NAC domain; 0.0695 E-score in assay [1]; 0.0662 E-score with GST-NST2(1-184); 0.0782 E-score in the assay with GST-VND3 NAC domain. The binding signal with GST-WRKY1(266-371) was determined as 0.437 E-score.

On to GTCAATCA, for which the binding signal was 0.0668 E-score with GST-ANAC019 NAC domain; 0.0807 E-score with GST-ANAC055(1-171); 0.169 E-score in [1]; 0.0647 E-score in the assay with GST-NST2(1-184); 0.0888 E-score in the assay with GST-NTL8 NAC domain; 0.132 E-score with GST-VND3 NAC domain. The binding signal in the assay with GST-VND7 NAC domain is 0.114 E-score; with GST-WRKY1(266-371) it was 0.435 E-score.

(Values after article PMC4081100, “A DNA-binding-site landscape and regulatory network analysis for NAC transcription factors in Arabidopsis thaliana”.)
